Test results from ChEMBL document CHEMBL3988442, “University of Dundee, Small-Polar-MMV Screening Library” (2021).
“And” between values parts separate entries of the source, which are not always exact repeats. Equal entries are not always repeated. Among all 34,000 compounds or so, about 290 (0.85%) showed an effect of 50% or more. Only a selection was taken, and strong results are over-represented in it overall.

Tested on: Plasmodium falciparum
Test: Plasmodium falciparum sporozoite viability assay
Format: functional, organism-based
Design: scale not given: in the data most compounds retested in dose-response had high values

Structure (SMILES) | Percent Effect | Percent Effect (10 mM as filed; unlikely as a test dose)
O=C(O)C(F)(F)F.O=C(O)C(F)(F)F.O=S(=O)(C1CC1)N1CCC2(CC1)CN(Cc1ccccn1)CCO2 | 0.5199% | 
Cc1nc(O)cc(CN2CC=C(c3cnn(C(C)(C)C)c3)CC2)n1 |  | -34.41% and -32.55%
CNC(=O)[C@@H]1CN(Cc2ccccc2)C[C@H]1C(=O)c1ccc(F)cc1 | 12.45% | 
CC(C)(C)n1cc(C2=CCN(CCc3ccccn3)CC2)cn1 |  | 78.88% and 77.42%
COCCN1CCOCC12CCN(C(=O)c1ccncc1)CC2.O=C(O)C(F)(F)F | -4.875% | 
CC(C)(C)n1cc(C2=CCN(CCc3ccccc3)CC2)cn1 |  | 84.88% and 75.7% and 89.28%
c1cnc(Nc2ccc(C3CCCCN3)cn2)cn1 (configuration not stated) |  | -2.241% and -0.3197% and -12.37%
O=C(Cc1ccccn1)N1CCN2C[C@H](OCCN3CCCC3)C[C@H]2C1.O=C(O)C(F)(F)F.O=C(O)C(F)(F)F.O=C(O)C(F)(F)F | -8.505% | 
O=C(O)C(F)(F)F.O=C(O)C(F)(F)F.c1cncc(COCC2CC[C@H]3[C@H]2OCCN3Cc2ccoc2)c1 (some centres not stated) | 12.08% | 
Cc1cc(O)nc(C2CCCNC2)n1.Cl (configuration not stated) | 1.062% | 
Cc1cccc(Nc2ccc(C3CCCCN3)cn2)n1 (configuration not stated) |  | 97.8% and 85.07% and 40.73%
CC(C)(C)n1cc(C2=CCN(CCNC(N)=O)CC2)cn1 |  | -28.2% and -25.06%
O=C(O)C(F)(F)F.O=C(O)C(F)(F)F.c1cncc(N2CCOCC3(CN(Cc4cccs4)CCO3)C2)c1 (configuration not stated) | 7.302% | 
O=C(c1ccsc1)N1CCN2C[C@H](OCc3ccccn3)C[C@H]2C1 | 1.117% | 
O=C(O)C(F)(F)F.O=C(O)C(F)(F)F.c1cncc(OC[C@@]23CCC[C@@H]2CN(C2CCOCC2)C3)c1 | 9.846% | 
O=C(O)C(F)(F)F.O=C(O)C(F)(F)F.c1cnc(N2CC3(CCN(Cc4ccncc4)C3)C2)nc1 | -6.54% | 
CCS(=O)(=O)N1CCN(CC2CC2)c2ncccc2C1 | 11.27% | 
Cc1cc(C)nc(C2CCCNC2)n1.Cl.Cl (configuration not stated) | 16.42% | 
CC(C)(C)n1cc(C2=CCN(CCNC(=O)c3ccccc3)CC2)cn1 |  | -11.67% and -1.893%
CCc1nc(CNC(C)Cn2cccn2)cs1 (configuration not stated) | 4.8% | 
CC(C)(C)n1cc(C2=CCN(CCN3CCCCCC3)CC2)cn1 |  | -30.5% and -32%
Cl.FC(F)(F)c1nc(C2CCCNC2)no1 (configuration not stated) | 6.016% | 
